Shown are actives, neighbours in structure and some others; about 18% of the full set was active somewhere.
TDP1 cell noCPT = qHTS for Inhibitors of human tyrosyl-DNA phosphodiesterase 1 (TDP1): qHTS in cells in absence of CPT; actives 15% (n = 420,000); DT40 Tdp1-/- hTDP1 cells, no CPT, ATP luminescence, 48 h; Potency, µM (highest dose often 46.2 µM), for inactives: at the top dose activity change, negative = growth inhibition, actives largely listed as inhibitors; also: potency is read from the fitted curve at half-maximal effect; % is scaled to controls: 0 for no effect and ±100 for the full control effect; nearly all actives have a fitted effect of over 55% in size
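Luminescent ATP content (CellTiter-Glo) served as the growth readout. Knockout chicken DT40 cells expressing human TDP1 were exposed to compounds without camptothecin for a minimum 48 hr at 37 °C.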
IL-1B inflam inh = inhibitors of inflammasome signaling (IL-1 beta secretion) | THP-1 LPS/ATP IL-1B secretion, AlphaLISA, 16 h; stronger effect = lower value | activity change, % at 57.5 µM | AID 743279 | actives 4.7% (n = 360,000); in the data active = activity change below about -50%; inconclusive = mostly about -30% to -49%; also: % is scaled to controls: 0 for no effect and ±100 for the full control effect
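THP-1 cells pretreated 1 hr with compounds (up to 57.5 uM final), then stimulated with LPS (250 ng/mL final) plus ATP (1.25 mM final); secreted IL-1B measured by AlphaLISA after 16 hr, decreased signal indicating inhibition.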
TGFb inhibitor = inhibitors of TGF-b signaling; HepG2 CAGA-GFP TGF-b/SMAD3 reporter, GFP fluorescence, 18 h; TGF-beta stimulated, 500 pg/mL final; Potency, µM (highest dose often 46.1 µM), for the others: at the top dose activity, negative = inhibition, usual class: inhibitors; actives 1.2% (n = 410,000); also: potency is read from the fitted curve at half-maximal effect; % is scaled to controls: 0 for no effect and ±100 for the full control effect; nearly all actives have a fitted effect of over 65% in size
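HEPG2 CAGA-GFP cells (1000/well, DMEM with 1% FBS) were pre-incubated 2 h at 37 degrees C, given compound by pin tool, then stimulated with TGF-beta at 500 pg/mL final for 18 h before per-cell GFP fluorescence imaging.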
TDP1 cell CPT = DT40-hTDP1 cell growth loss with CPT. chicken DT40 Tdp1-/-;hTDP1 cells + 20 nM CPT, ATP luminescence, 48 h. actives 12% (n = 420,000). AID 686979. Potency, µM (series often up to 46.2 µM), inactives show at the highest dose activity change, negative = growth inhibition, hits mostly inhibitors; also: potency is read from the fitted curve at half-maximal effect; % is scaled to controls: 0 for no effect and ±100 for the full control effect; nearly all actives have a fitted effect of over 55% in size
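Chicken DT40 Tdp1-/- cells complemented with human TDP1, 400 cells/well, exposed to compounds plus 20 nM camptothecin for at least 48 h at 37 C; viability read as ATP content by CellTiter-Glo luminescence.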
HepG2 viability = counter-screen for TGF-b inhibitors: cytotoxicity in HepG2 cells; HepG2 CAGA-GFP viability, ATP luminescence, 18 h; Potency, µM (doses to about 46.1 µM), for inactives: at the highest dose activity change, negative = cytotoxicity, most hits filed as cytotoxic; actives 0.76% (n = 410,000); AID 588856; also: potency is read from the fitted curve at half-maximal effect
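CellTiter-Glo luminescence gave cytotoxicity after 18 hours at 37 degrees C. The cells were HepG2 CAGA-GFP in 1% FBS DMEM, stimulated with 500 pg/mL TGF-beta after compound addition. %Activity was normalised to no-cell wells (complete cell-killing) and DMSO (no toxicity), and curves were fitted and classified.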
TDP1 block = blocks human tyrosyl-DNA phosphodiesterase 1 | Potency, µM (doses to about 130 µM), inactives show at the top dose activity change, negative = inhibition, most hits filed as inhibitors | recombinant TDP1, AlphaScreen DNA substrate cleavage | actives 0.28% (n = 350,000) | Q9NUW8; also: potency is read from the fitted curve at half-maximal effect; % is scaled to controls: 0 for no effect and ±100 for the full control effect; nearly all actives have a fitted effect of over 40% in size
Target sequence (Q9NUW8 whole entry, looked up): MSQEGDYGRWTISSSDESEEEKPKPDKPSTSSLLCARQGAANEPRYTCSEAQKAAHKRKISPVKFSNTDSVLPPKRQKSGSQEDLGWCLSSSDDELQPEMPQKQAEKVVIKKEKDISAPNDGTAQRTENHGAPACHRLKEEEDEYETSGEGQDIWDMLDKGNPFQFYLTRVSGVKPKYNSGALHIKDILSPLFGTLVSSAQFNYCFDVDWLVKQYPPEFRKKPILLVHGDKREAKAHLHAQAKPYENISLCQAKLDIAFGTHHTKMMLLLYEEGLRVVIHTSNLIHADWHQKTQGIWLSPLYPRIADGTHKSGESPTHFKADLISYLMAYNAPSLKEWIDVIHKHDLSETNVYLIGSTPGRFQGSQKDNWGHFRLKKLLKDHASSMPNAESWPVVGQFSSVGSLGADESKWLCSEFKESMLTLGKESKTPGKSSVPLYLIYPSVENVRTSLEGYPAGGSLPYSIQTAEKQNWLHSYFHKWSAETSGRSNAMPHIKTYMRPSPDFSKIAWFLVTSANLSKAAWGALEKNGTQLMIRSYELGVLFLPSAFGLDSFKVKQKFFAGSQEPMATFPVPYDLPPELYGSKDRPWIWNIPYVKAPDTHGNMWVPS
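Compounds were preincubated with Tdp1 (1 nM final) for 15 min at room temperature before substrate (15 nM final) started a 5 min reaction; beads (10 ug/ml final) were then added for 10 min before AlphaScreen detection.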
Starred values were filed as active, the others as inactive; ? = inconclusive; · = not tested or not shown; [ ] = remark or other dose. Unless noted, calls follow the shape of the dose curve; as a rule, active = well fitted curve in the direction sought with a large enough effect; inconclusive = small, poorly fitted or top-dose-only effect, or another doubt; inactive = no such curve, though single readings can be large; an effect the other way counts as inactive or inconclusive.

SMILES	TDP1 cell noCPT	IL-1B inflam inh	TGFb inhibitor	TDP1 cell CPT	HepG2 viability	TDP1 block
CCCCn1nnc(NC(=S)NC(=O)c2ccc(OCC)c([N+](=O)[O-])c2)n1	21µM*	6	?	?	18%	7%
CNC(CC(=O)O)C(=O)O (configuration not stated)	0%	·	·	10%	·	19%[56.1 µM]
COc1cccc(N(C(=O)c2ccco2)C(C(=O)NC2CCCC2)c2ccc(N(C)C)cc2)c1 (configuration not stated)	16µM*	-4	-1%	?	-16%	-5%
CCN1CCN(c2ccc(NC(=O)c3ccc([N+](=O)[O-])o3)cc2Cl)CC1	0.52µM*	-107*	?	0.58µM*	-6%	3%
COc1cc2c(cc1OC)C(c1cccs1)N(C(=O)c1ccc(S(=O)(=O)N(C)C)cc1)CC2 (configuration not stated)	?	?	0%	?	-18%	8%
CC(C)CCN(Cc1ccco1)C(=O)c1cc2c(s1)-c1ccccc1OC2	·	·	?	·	-33%	-13%
CC[N+](C)(CC)CC(=O)OCC1C(C)C=C(C)CC1C (configuration not stated)	8.2µM*	-11	-1%	?	-20%	·
O=C(NC(Nc1cc(C(F)(F)F)ccc1Cl)C(=O)c1ccccc1)c1ccccc1 (configuration not stated)	21µM*	-4	-32%	?	13%	6%
COc1cccc(CNc2ccc(N3CCC(C)CC3)cc2)c1OC	16µM*	-21	?	23µM*	-39%	18%[56.1 µM]
Cc1nc(C)c(-c2ccc(SCC(=O)Nc3ccc(C)c(F)c3)nn2)s1	-28%	·	-14%	-22%	-6%	2%
OCCN1CCN(Cc2ccc3c(c2)CN(Cc2cc4ccccc4o2)CCO3)CC1	-21%	·	·	1%[9.04 µM]	·	·
COc1ccc(CC(=O)Nc2cccc(S(=O)(=O)N3CCOCC3)c2)cc1OC	?	-14	-19%	?	-4%	1%
O=C(NCCC(=O)N(CCc1ccccc1)Cc1ccccc1)c1ccc(Br)cc1	26µM*	-10	?	?	-14%	·
CC(=O)Nc1ccc(NC(=O)C(C)OC(=O)CNS(=O)(=O)/C=C/c2ccc(C)cc2)cc1 (configuration not stated)	0%	-2	-16%	-2%	-34%	·
COc1ccc(CC(N)c2csc(Nc3cc(NCCCO)ncn3)n2)cc1 (configuration not stated)	?	-57*	?	?	-14%	·
CNC(=O)CSc1nnc(-c2cccc(S(=O)(=O)N3CCOCC3)c2)n1-c1ccc(F)cc1	-3%	24	-1%	-13%	-35%	6%
COc1ccc(NC(=O)C(Sc2ccccc2)c2ccccc2)c(OC)c1 (configuration not stated)	?	-3	-14%	-14%	-6%	0%
COc1ccc(CCc2ccc3cc(OC)ccc3n2)cc1	?	-55*	0%	?	-13%	·
COc1ccc(/C=N/NC(=O)c2cccnc2)cc1CSc1nc2ccccc2s1	2.9µM*	7	?	3.7µM*	-14%	4%
